PubChem BioAssay AID720650 (Broad Institute, 2013)
Activity calls are given as the source filed them. No rule for the calls is given here.

Test: C difficile toxins, biochemical counterscreen, UDPG substrate absence, confirmatory dose response (AID 720650)
Details: series mostly up to 19.5 µM
With CC(C)(Oc1ccc(Cl)cc1)C(=O)NC1CC1 the AC50 was “inactive”.
In the case of COc1cc(-c2noc(C)c2C#CC2(O)CCCCC2)cc(OC)c1OC, the AC50 is reported as “inactive”.
In the case of COc1ccc(-c2ccc3c(c2)[C@@H]2[C@@H](CCN2C(=O)C2CC2)[C@H](CO)N3C)cc1, the AC50 is reported as 14.8 µM (active).
In the case of CC(C)Cc1[nH]c(=O)c(C#N)c2c1CCC2, the AC50 is reported as “inactive”.
For Cc1cc(C)cc(N=C2NC(=O)CS2)c1, the AC50 was “inactive”.
With Cc1ccnc(N2C(=O)c3ccccc3C2=O)c1 the AC50 was “inactive”.
For CCCCn1c(CN2CCN(C(=O)c3ccco3)CC2)nc2c1c(=O)n(C)c(=O)n2C, the AC50 was “inactive”.
